Unmarked numbers belong to inactive results. How the calls were made is not given here.

This test is described as follows: Pseudomonas biofilm growth suppression – PAO1 strain, BacTiter-Glo luminescence, LB-PBS, primary screen (AID 1144). The following applies: P. aeruginosa PAO1 biofilm, 12 h, higher = more signal.
Take `Cc1ccccc1C(O)C1C=CC2C(=O)N(c3ccccc3)C(=O)C2N1Nc1ccccc1F` (stereo not given): the z-score is -0.626.

For `COC(=O)[C@@]1(CCS(=O)(=O)c2ccccc2)N=C(c2ccc(OCCCO)cc2)O[C@H]1c1ccccc1N=[N+]=[N-]`, the z-score was -0.16.

As for `C=C(CCCC)C(=O)CC[C@H](OC(=O)c1cccnc1)c1ccc(CO)o1`, the z-score is -0.159.

Regarding `COCCOC(=O)N1C(=O)[C@@]2(c3cc(C#CC4(O)CCCCCC4)ccc31)[C@H](c1ccc(OCCO)cc1)N1[C@H](c3ccccc3)[C@H](c3ccccc3)OC(=O)[C@H]1[C@@H]2C(N)=O`, the z-score was 0.323.

Consider `CN(C)C(=O)[C@]1(Cc2ccccc2)N=C(c2ccc(OCCCO)cc2)O[C@@H]1c1ccccc1`, for which the z-score was 0.18.

Consider `COc1ccc(C#Cc2ccc3c(c2)[C@]2(C(=O)N3)[C@H](C(=O)Nc3nc4ccccc4s3)[C@H]3C(=O)O[C@H](c4ccccc4)[C@H](c4ccccc4)N3[C@@H]2c2ccc(OCCO)cc2)cc1`, for which the z-score is -0.953.

Regarding `CCOC(=O)C[C@H]1[C@H](OC(=O)c2ccc(C(=O)c3ccccc3)cc2)[C@@H](NC(=O)c2ccc3ccccc3c2)c2cc(OCCCO)ccc2N1C(=O)c1ccc2ccccc2n1`, the z-score was -0.0217.

In the case of `CN(C)CCCCNC(=O)[C@H]1C[C@H]2C(=O)N[C@@H](Cc3ccccc3)C(=O)N2[C@H]1c1cccc(OCCO)c1`, the z-score was -0.584.

For the compound `C=C(CC1([C@@H](NP(=O)(c2ccccc2)c2ccccc2)[C@H]2C[C@@H]2CCN(C(=O)OCC)S(=O)(=O)c2ccc(C)cc2)CC1)c1ccccc1`, the z-score is 0.83.

Consider `C=C(CCCC)/C(=C/C[C@H](OC(C)=O)c1cccc(OCCO)c1)c1cc(C(=O)OC)ccc1OC`, for which the z-score is 0.0689.

For `C=CCNC(=O)[C@H]1[C@@H]2C(=O)O[C@@H](c3ccccc3)[C@@H](c3ccccc3)N2[C@@H](c2ccccc2OCCO)[C@]12C(=O)N(C(=O)OCCOC)c1ccccc12`, the z-score was 0.369.

For the compound `O=C1OCCC/C=C\[C@H]2OC34C=CCN(Cc5ccccc5)C(=O)[C@H]3N(CCCCCO)C(=O)[C@@H]4C12` (stereo not given in full), the z-score was 1.2.

`CC(C)(C)OC(=O)CC[C@]1(C(=O)N2CCOCC2)N=C(c2ccc(OCCCO)cc2)O[C@H]1c1ccccc1CN=[N+]=[N-]`: the z-score was -0.405.

Consider `CCCC=C(CCC)[C@@H](NC(=O)c1ccco1)c1ccc(C(=O)OC)cc1`, for which the z-score was 0.737.

As to `COC(=O)c1c(CC[C@@H](CO)NC(=O)N[C@@H](Cc2ccccc2)Cn2cc(-c3cncn3C)nn2)oc(C(C)=O)c1C(=O)OC`, the z-score is -0.662.

Consider `COC(=O)[C@@]1(Cc2ccc(OC)cc2)[C@H]2c3cc(C(=O)N(C)C)n(Cc4ccsc4Br)c3C[C@H]2CN1C(=O)c1ccccc1`, for which the z-score is 0.00572.

For the compound `C=CCC(OC(C)=O)[C@@H]1[C@@H](N(Cc2ccc(-c3ccccc3)cc2)C(=O)c2ccc(-c3ccccc3)cc2)c2cc(OCCCO)ccc2N1C(=O)c1ccc2ccccc2n1` (stereo not given in full), the z-score was 0.196.

With `O=C1c2ccccc2[C@](Cc2ccccc2I)(C(=O)O)[C@H](c2ccc(CO)cc2)N1Cc1ccccc1`, the z-score was -0.718.

Turning to `COCC(=C=CC[C@@H](O)c1cccc(OCCO)c1)C[C@@H](O)COCc1ccccc1`, the z-score was 0.125.

Regarding `C[N+](C)(C)CCCCCCNC(=O)[C@@H]1C[C@@H]2C(=O)N[C@@H](Cc3ccccc3)C(=O)N2[C@@H]1c1ccc(O)cc1`, the z-score was -0.409.

As for `COCCOC(=O)N1C(=O)[C@@]2(c3ccccc31)[C@H](c1ccc(OCCO)cc1)N1[C@H](c3ccccc3)[C@H](c3ccccc3)OC(=O)[C@H]1[C@@H]2C(=O)N1CCN(c2ncccn2)CC1`, the z-score is -0.266.

With `COCCOC(=O)N1C(=O)[C@@]2(c3cc(C#CCCO)ccc31)[C@H](c1ccccc1OCCO)N1[C@H](c3ccccc3)[C@H](c3ccccc3)OC(=O)[C@H]1[C@@H]2C(=O)N1CCc2cc(OC)c(OC)cc2C1`, the z-score was 0.609.

As for `C=CCC(OC(C)=O)[C@@H]1[C@@H](N(Cc2cc3ccccc3o2)C(=O)Cc2ccc(OC)cc2)c2cc(OCCCO)ccc2N1C(=O)Cc1ccc(OC)cc1` (stereo not given in full), the z-score is 0.0258.

Regarding `CC(C)C[C@H]1NC(=O)[C@@]23C(=O)N[C@@H](Cc4ccccc4)C2[C@H](C)[C@@]2(C)O[C@H]2C3/C=C/C/C=C\CNC(=O)[C@@H]2CCCN2C1=O` (stereo not given in full), the z-score is 0.341.

On to `COCCOC(=O)N1C(=O)[C@@]2(c3cc(C#CCC(C(=O)OC)C(=O)OC)ccc31)[C@H](c1ccc(OCCO)cc1)N1[C@H](c3ccccc3)[C@H](c3ccccc3)OC(=O)[C@H]1[C@@H]2C(=O)N1CCCCCCC1`, for which the z-score was -0.147.

Take `COCC(=C=CC[C@@H](O)c1ccc(OCCO)cc1)C[C@@H](O)COCc1ccccc1`: the z-score was -0.498.

On to `COC(=O)[C@@H]1N=C(c2ccc(OCCCO)cc2)O[C@@H]1c1ccccc1CN=[N+]=[N-]`, for which the z-score was -0.245.

As to `C=C(COC)C(=O)CC[C@@H](OC(C)=O)c1ccc(OCCO)cc1`, the z-score is -0.176.

For `O=C(NCCO)C1=C[C@H](Oc2ccccc2I)[C@@H](O)[C@H](NCc2ccc(F)cc2)C1`, the z-score was 0.148.

Regarding `O=C1O[C@@H](c2ccccc2)[C@@H](c2ccccc2)N2[C@@H](c3ccc(OCCO)cc3)[C@]3(C(=O)Nc4ccc(C#CCCO)cc43)[C@@H](C(=O)Nc3nc4ccccc4s3)[C@H]12`, the z-score was -0.397.

As to `NCCCC[C@@H]1NC(=O)[C@H]2C[C@@H](C(=O)O)[C@@H](c3cccc(OCCO)c3)N2C1=O`, the z-score is -0.0686.

Consider `COCCOC(=O)N1C(=O)[C@@]2(c3cc(C#CCCO)ccc31)[C@H](C(=O)N1CCc3cc(OC)c(OC)cc3C1)[C@H]1C(=O)O[C@H](c3ccccc3)[C@H](c3ccccc3)N1[C@@H]2c1ccccc1OCCO`, for which the z-score is -0.652.

Consider `COC(=O)[C@@]1(Cc2ccccc2)[C@@H]2[C@@H](CC(=O)[C@H]2CC(=O)C(=O)N(C)C)CN1C(=O)c1ccccc1`, for which the z-score is -0.621.

As for `O=C1O[C@H](c2ccccc2)[C@H](c2ccccc2)N2[C@H]1[C@@H](C(=O)N1CCN(c3ncccn3)CC1)[C@]1(C(=O)Nc3ccccc31)[C@H]2c1ccc(O)cc1`, the z-score is -0.151.

For `CCOC(=O)C1=CC[C@@H](c2ccccc2Cl)N(S(=O)(=O)c2ccc(C)cc2)[C@H]1c1cccc(OC)c1`, the z-score was 1.15.

For the origin of these results see PubChem BioAssay.
